The results in this text go back to PubChem BioAssay AID686960 (The Scripps Research Institute Molecular Screening Center, 2013).

The nature of this assay: inhibitors of DNA CAG/GTC TO-PRO-1 complex, dose response, counter-screen for rCAG RNA repeat binder project, biochemical, fluorescence, TO-PRO-1 dye (AID 686960). To be noted: DNA CAG/GTC duplex TO-PRO-1 dye displacement fluorescence. (In general: Counterscreens check selectivity or assay interference.)

Molecules are shown by their SMILES. This is one part of the list. A number with no mark means an inactive call. No stated cut-off is given here; in the data, active means IC50 below about 10 µM; inactive means the rest.

The IC50 is the point on the concentration scale where inhibition reaches its midpoint. Consider `O=C1CC(=O)N(Cc2ccccc2)C(=O)N1CCCCCCN1C(=O)CC(=O)N(Cc2ccccc2)C1=O`, for which the IC50 is 11.5 µM.
